PubChem BioAssay (NCI)
About 83,000 compounds went through this panel and 20% of them were active in at least one assay; those are over-represented in the sample as a whole.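 Activity criterion: percent growth below 10, measured after cells in 96-well plates were exposed to a single compound concentration for 48 hours.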 Activity calls are given as the source filed them.

tested on: SK-MEL-2 melanoma; experiment: NCI-60 one-dose screen, 48 h (100 = growth as untreated, 0 = no growth, -100 = all killed); settings: 10 µM
Protocol: Growth inhibition of the SK-MEL-2 human tumor cell line is measured as a screen for anti-cancer activity. Cells are grown in 96 well plates and exposed to the test compound for 48 hours. Compounds are tested at a single concentration, which is 10^-5 M for most compounds. The reported endpoint is percent growth (GI% or GIPRCNT), where numbers from 0 - 100% represent growth inhibition, and numbers from -100% - 0 represent cell death. For example, a value of 40 represents 60% growth inhibition. A value of 0 means no net growth occurred over the course of the experiment. A value of -40 indicates 40% of cells at the beginning of the experiment died by the end of the experiment. A value of -100 means all cells are dead at the end of the experiment.
NCI-60 Human Tumor Cell Lines Screen was performed using the standard one-dose NCI protocol, which is described in more detail at https://dtp.cancer.gov/discovery_development/nci-60/default.htm.
Compounds with GIPRCNT values below 10 were considered active. Activity score was based on GIPRCNT using the following formula: […]
Score is 0 for GIPRCNT values of 100 or above, 50 for GIPRCNT values of 0, and 100 for GIPRCNT values of -100.

| SMILES | growth |
| --- | --- |
| CCn1cc(C(=O)O)c(=O)c2cc(F)c(N3CCNCC3)cc21 | 113% (inactive) |
| CCOC(=O)c1sc2ncnc(Nc3ccc4c(cnn4C(=O)Nc4ccccc4)c3)c2c1C | 85% (inactive) |
| O=C(CN1CCN(C(=O)c2ccccc2)CC1)Nc1ccccc1SCc1ccccc1 | 66.8% (inactive) |
| COc1ccc(C(=O)CSc2nc(-c3cc(OC)ccc3OC)cc(-c3ccc(OC)cc3)c2C#N)cc1 | 103% (inactive) |
| COc1ccc(-c2cc(-c3ccc(Cl)cc3)nc(SCCCCCCC(=O)NO)n2)cc1OC | 89.3% (inactive) |
| O=C1CSC(=S)N1/N=C/c1ccc(Cl)s1 | 98.6% (inactive) |
| C=C1CCC2(C#N)[C@H]3[C@H](CC[C@@H]2C)[C@@H](C)C[C@@H](CC(C)(C)NC(=O)CN2CCC2=O)[C@H]13 (stereo not given in full) | 64.4% (inactive) |
| NS(=O)(=O)Oc1ccc(NC(=O)C2CCCCCC2)cc1 | 106% (inactive) |
| CC[N+](CC)=c1ccc2nc3c(cc(NCc4ccccc4)c4ccccc43)oc-2c1 | -80.1% (active) |
| COc1cc(NC(=O)C2=C(N3CCOCC3)/C(=C/c3ccc(Cl)cc3)CC2)cc(OC)c1OC | 85.4% (inactive) |
| N#CC1=CC2CN(Cc3ccccc3)C1C1C(=O)N(c3ccccc3)C(=O)C21 (stereo not given) | 105% (inactive) |
| COc1ccc(-c2nc(-c3nc4ccc(C)cc4[nH]3)cc3c2[nH]c2ccccc23)cc1 | 9.81% (active) |
| CC(C)(C)OC(=O)CN1CCc2c(sc3ncnc(N/N=C/c4ccccc4Br)c23)C1 | 87.4% (inactive) |
| COc1ccc(Cl)cc1Nc1nc(C(F)(F)F)ccc1C(=O)N/N=C/c1cc(OC)c(OC)c(OC)c1 | 9.11% (active) |
| COc1cc2cc(Oc3ccc(NC(=O)c4cccc(C(F)(F)F)c4)cc3)c(C)nc2cc1OC | 38.8% (inactive) |
| COc1ccc(-c2cc(-c3ccccc3)nc(SCCCC(=O)NO)n2)cc1 | -7.04% (active) |
| CC1OC2CC(=O)OC2C2=C1C(=O)c1c(O)c3c(c(O)c1C2=O)C1CC(O)C3(O)C(C)O1 (stereo not given) | -55.7% (active) |
| COc1ccc(-c2nn(-c3cccc(Cl)c3)cc2-c2c(C#N)c(N)n(N)c(=O)c2C#N)cc1 | 77.4% (inactive) |
| CC(=O)/C(=C/c1ccc(Br)cc1)C(=O)c1ccccc1 | 107% (inactive) |
| COc1ccc(-c2nn(-c3cccc(Cl)c3)cc2-c2cc(-c3ccccc3)[nH]c(=O)c2C#N)cc1 | 56.7% (inactive) |

| SMILES | growth |
| --- | --- |
| NC1=NC(c2ccccc2)C2=C(N1)/C(=C/c1ccccc1)CCC2 (stereo not given) | 87.1% (inactive) |
| CC(=O)C1CCC2C3CC=C4CC(SC(=N)N)CCC4(C)C3CCC12C (stereo not given) | 32.3% (inactive) |
| COc1ccc(/C=C2\CCCC3C2=Nc2ccccc2NC3c2ccc(OC)cc2)cc1 (stereo not given) | 92% (inactive) |
| COc1cc2c3c(n(C4CCN(C)CC4)c(=O)c2cc1OC)-c1cc2c(cc1C3=O)OCO2 | 80.8% (inactive) |
| C(=N\Nc1ncnc2sc3c(c12)CCNC3)/c1cccc2ccccc12 | 109% (inactive) |
| S=c1cnc2ccccc2[nH]1 | 95.6% (inactive) |
| CC(C)(C)OC(=O)CN1CCc2c(sc3ncnc(N/N=C/c4cccc5ccccc45)c23)C1 | 71.1% (inactive) |
| NS(=O)(=O)Oc1ccc2c(ccn2C(=O)C23CC4CC(CC(C4)C2)C3)c1 | 116% (inactive) |
| COc1cccc(C2C(C#N)=C(N)Oc3cc(N)ccc32)c1 (stereo not given) | 24.5% (inactive) |
| CCOC(=O)c1sc2ncnc(Nc3ccc4c(cnn4C(=O)Nc4ccc(C)c(Cl)c4)c3)c2c1C | 83.5% (inactive) |
| COc1cc(-c2csc(NC(=O)Nc3ccc(Cl)c(C(F)(F)F)c3)n2)cc(OC)c1OC | -14.3% (active) |
| COc1cc2cc(Oc3ccc(NC(=O)Nc4ccc(Cl)c(Cl)c4)cc3)c(C)nc2cc1OC | -7.82% (active) |
| CC(=O)Nc1ccc(S(=O)(=O)N/N=C(\C)c2ccc(C)cc2C)cc1 | 93.1% (inactive) |
| CC(C)C[C@H](NC(=O)Cn1cccc(CNC(=O)c2ccccc2)c1=O)B(O)O | 7.34% (active) |
| CCN(CC)CCOc1cccc2c1C(=O)c1cccc(OCCN(CC)CC)c1C2=O | 32.1% (inactive) |
| CCCCCCCCCCCC[n+]1c(C)cc(N)c2ccccc21 | -52.1% (active) |
| CC(C)c1ccc(C(C)C(=O)N(CC2=C(C(C)c3ccccn3)c3ccccc3C2)C(C)C)cc1 (stereo not given) | 24.1% (inactive) |
| O=C(CCc1nnc2sc(-c3cc(O)c(O)c(O)c3)nn12)c1nc2ccccc2[nH]1 | 111% (inactive) |
| CCOC(=O)c1cc(C(=O)c2cc(OC)cc(OC)c2)n2nc(C)ccc12 | 15.9% (inactive) |
| COc1cc(/C=C/c2cc(/C=C/c3ccc(O)c(OC)c3)n(C(=O)Nc3ccc(C)cc3)n2)ccc1O | -14% (active) |
